Screens (PubChem)
TIM10 inh: growth inhibitors of isogenic TIM10 control yeast, primary screen, counter-screen for tim10-1 yeast inhibitor project, luminescence, uHTS. inhibition, % at 10 µM. S. cerevisiae TIM10 strain growth, BacTiter-Glo luminescence, 24 h. 1.4% of 330,000 active. AID 463195, 2010;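 active means inhibition of 40% or more at the single tested concentration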;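 further: wild-type TIM10 isogenic control strain grown at permissive 25 °C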
Mot1-301 SUMO: yeast Mot1-301 growth rescue at high temperature, primary screen, SUMOylation pathway inhibitor project, S. cerevisiae, ATP luminescence, 38.5C | S. cerevisiae Mot1-301 growth rescue; percent above DMSO median, 100 means doubled | growth rescue, % at 18.8 µM | 1% of 320,000 active;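 active means every valid replicate shows activation above 250% relative to neutral control wells; inactive means the rest, any valid replicate at or below 250%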
tim23-1 inh: growth inhibitors of tim23-1 mutant yeast, primary screen, luminescence, uHTS | inhibition, % at 20 µM | AID 463212, 2010 | 1.3% of 330,000 active | S. cerevisiae tim23-1 growth, BacTiter-Glo luminescence, 24 h;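 active means growth inhibition of the mutant yeast at or above 50%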;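 further: temperature-sensitive mutant grown at 25 °C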
tim10-1 inh: growth inhibitors of tim10-1 mutant yeast, primary screen, luminescence, uHTS | S. cerevisiae tim10-1 ts strain growth, BacTiter-Glo, 24 h | inhibition, % at 20 µM | 2.2% of 330,000 active;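 active means inhibition of at least 40%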;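 further: mutant grown at 25 °C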
PfHsp90 set2: growth inhibition of PfHsp90-expressing yeast, primary screen, antimalarial PfHsp90 inhibitor project, S. cerevisiae, BacTiter-Glo luminescence, single point, set 2; 0.32% of 310,000 active; BacTiter-Glo ATP, 48 h; yeast lacking PDR1 and PDR3 efflux regulators; AID 504621, 2011; inhibition, % at 9.4 µM;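 active means every replicate shows inhibition above about 80%, whatever the replicate mean, limit read from the data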
tim10-1 conf: growth inhibitors of tim10-1 mutant yeast, confirmation, single concentration, luminescence, S. cerevisiae | shares compounds with tim10-1 inh | S. cerevisiae tim10-1 ts strain growth, BacTiter-Glo, 24 h | inhibition, % at 20 µM | 56% of 7,400 active;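 active means inhibition of yeast growth at or above a set limit in either of two repeat tests at 20 µM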;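 further: tim10-1 mutant grown at permissive 25 °C to find synthetic lethal compounds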
Numbers stand for hits; . = inactive; / = not tested or not shown. The list is not random: actives were taken first. Their share in the collection is about 4.4%.

SMILES	TIM10 inh	Mot1-301 SUMO	tim23-1 inh	tim10-1 inh	PfHsp90 set2	tim10-1 conf
CC1(C)CN=c2s/c(=C\c3ccc(Cl)cc3)c(=O)n2C1	.	.	.	41	.	.
CCOC(=O)c1c(NC(=O)CCN2CCOCC2)sc2c1CC(C)(C)OC2	.	.	.	41.8	.	.
CCn1cc(Br)c(C(=O)Nc2ccc(OC)cc2)n1	.	.	.	.	.	/
Cc1onc(-c2ccccc2Cl)c1C(=O)N1CCCCC1C (centres undefined)	.	.	.	.	.	/
CCc1ccc(-c2cc(-c3n[nH]c(=S)n3CC)c3ccccc3n2)cc1	/	.	/	/	/	/
COc1ccc(CN(C)C(=O)c2ccc(COc3ccccc3)cc2)c(OC)c1	.	.	.	.	.	/
O=S(=O)(Nc1cccc(-c2nnco2)c1)c1ccc(F)cc1F	.	.	.	.	/	/
O=C(CSc1nnc2ccccn12)NNC(=O)c1ccccc1	.	.	.	.	.	/
COc1ccc(S(=O)(=O)N(C)Cc2ccc3c(c2)OCCO3)cc1	.	.	.	.	.	/
Cc1ccc(S(=O)(=O)/N=C2\C=C(NS(=O)(=O)c3ccccc3)C(=O)c3ccccc32)cc1	/	/	/	/	.	/
O=C(NC(=S)NCc1ccc2c(c1)OCO2)c1ccccc1	.	/	.	45	.	.
CCCCCCCCOC(=O)c1c(CSC(=N)N)n(C)c2cc(Br)c(OC(C)=O)cc12	.	.	.	46	/	.
COc1cc(C2C3=C(CC(C)(C)CC3=O)OC3=C2C(=O)CC(C)(C)C3)cc([N+](=O)[O-])c1O	.	.	.	41	.	.
O=C(c1ccc2c(c1)OCCO2)N1CCN(c2ncc(C(F)(F)F)cc2Cl)CC1	.	.	.	48.1	.	34.4
CN(C(=S)Oc1ccc(C(=O)Nc2ccccc2)cc1)c1ccccc1	.	.	.	51	.	.
CCc1ccccc1OCC(=O)Nc1cccc(S(=O)(=O)N2CCCC2)c1	.	/	.	41.7	.	.
CN(C)CCNC(=O)c1ccc2c(=O)n(Cc3ccc(Cl)cc3)c(=S)[nH]c2c1	.	.	.	45.1	.	.
COc1ccc(N2CCN(C(=O)NC34CC5CC(CC(C5)C3)C4)CC2)cc1	.	/	.	48	.	.
CCOc1ccc(N/C(SC)=C(/C#N)C(N)=O)cc1	.	.	.	.	.	/
O=C(C1CCCN(S(=O)(=O)c2cccc3nsnc23)C1)N1CCc2ccccc21 (centres undefined)	.	.	.	41	.	37
Cc1nc(-c2ccccn2)sc1C(=O)Nc1ccc(Cl)c(Cl)c1	.	.	.	47	.	29
CC1(C)C(=O)Nc2ccccc2N1C(=O)COC(=O)CNS(=O)(=O)c1ccc(F)c(F)c1F	.	.	.	.	.	/
O=C1/C(=C/c2ccc([N+](=O)[O-])cc2)C=C(c2ccccc2)N1c1ccc(O)cc1	.	.	.	41	.	37
COc1ccc(-c2cc3nc(-c4ccccc4)cc(N4CCC(O)CC4)n3n2)cc1	.	.	.	40	.	.
CCNC(=S)N/N=C(\C)c1cc2ccccc2o1	.	.	.	.	.	/
SMILES	TIM10 inh	Mot1-301 SUMO	tim23-1 inh	tim10-1 inh	PfHsp90 set2	tim10-1 conf
O=C1/C(=C/c2ccccc2Cl)SC(=S)N1CCC(=O)N1CCCCC1CCO (centres undefined)	.	.	.	46	.	.
CCOC(=O)C1(Cc2ccccc2C)CCCN(C(=O)CCn2nccc2C)C1 (centres undefined)	.	.	.	.	.	/
Brc1ccc(CSc2nnc(-c3ccccn3)n2Cc2ccco2)cc1	.	.	.	40	/	33
COc1ccccc1N1CCN(C(=O)c2cc3sccc3n2C)CC1	.	.	.	43	.	46
COc1ccc(OCc2cc(C(=O)N3CCN(C4CCCC4)CC3)no2)c(Cl)c1	.	.	.	43.3	.	32.6
S=C(Nc1ccccc1Cl)N1CCCCCC1	.	.	.	.	.	/
Cc1ccc(OCC(=O)O/N=C(\N)Cc2cccs2)cc1C	.	.	.	43.8	.	.
CCN1CCN(C(=O)c2cccc(OC3CCN(S(C)(=O)=O)CC3)c2)[C@@H](C)C1=O	.	.	.	.	.	/
CC(Sc1nnc(-c2ccccc2F)n1C1CC1)C(=O)NC(N)=O (centres undefined)	.	.	.	.	.	/
Cc1cccc(NC(=O)CSc2cccc3cccnc23)c1	.	.	.	.	.	/
CC(CNC(=O)CCc1ccccc1)NC(=O)CCc1ccccc1 (centres undefined)	.	.	.	.	/	/
Fc1ccc(NC(=S)Nc2cccc3ccccc23)cc1F	.	.	.	42	.	.
Cc1cc(C(=O)COc2ccccc2[N+](=O)[O-])c(C)n1C1CC1	.	.	.	44	.	.
CN1C(=O)C(CC(=O)O)S/C1=N\N=C\c1ccc(O)cc1O (centres undefined)	.	.	.	.	.	/
Cc1cc(NC(=O)c2oc3ccccc3c2C)ccc1-n1cnnn1	.	.	.	41.8	.	.
CC(C)(C)NC(=O)CSc1ncnc2c1nnn2Cc1ccccc1Cl	.	.	.	48	.	.
N#C/C(=N/Nc1ccc(OC(F)(F)F)cc1)C(N)=S	.	.	.	47.5	.	56.5
CCOc1ccc(Nc2nc(N)nc(CSC(=S)N3CCN(c4ccccc4)CC3)n2)cc1	.	.	.	.	.	/
Cc1noc(C)c1S(=O)(=O)N1CCC(C(=O)O)CC1	.	.	.	.	.	/
CC(=O)Nc1nc2ccccc2n1Cc1ccccc1C	.	.	.	46	.	.
CCN1CCN(S(=O)(=O)c2ccc(Cl)c(C(=O)N(C)Cc3ccccc3)c2)CC1	.	.	.	98.4	.	.
COc1ccc(NC(=S)N2CCC(c3ccc(C)cc3)C2)cc1 (centres undefined)	.	.	.	.	.	/
CC(C)(CNC(=O)c1ccc(NS(=O)(=O)c2ccc(Br)cc2)cc1)N1CCOCC1	.	.	.	.	.	/
O=C1c2ccccc2S(=O)(=O)c2cc(C(=O)N3CCN(c4ccc(Cl)cn4)CC3)ccc21	.	.	.	44	.	42
Cc1cc(=O)n2c3c(sc2n1)C(=O)N(Cc1ccccc1)C3=O	.	.	.	40	/	34
O=C(/C=C/c1c(Cl)nc2ccccn12)N1CCN(c2ccccc2F)CC1	.	.	.	46	.	36
O=C1ON=C(c2ccccc2)/C1=C/c1ccco1	.	.	.	.	/	/
COc1ccc(N2C(=O)C(Cl)=C(N3CCCC(C)C3)C2=O)cc1 (centres undefined)	.	.	.	41.6	.	.
CCOC(=O)c1oc2nc(C(C)C)c3c(c2c1N)CCC3	.	/	.	43.1	.	.
